The target in experiment [1] is Cellular tumor antigen p53 (Homo sapiens) (UniProt P04637). Nature of the experiment: Primary qHTS for small molecule compounds that upregulate eGFP-tagged delta133p53alpha (in N-terminal) cells. (AID 2060322). Also: nearly all actives have a fitted effect of over 75% in size. Also: potency is read from the fitted curve at half-maximal effect.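 As to activation: cells pre-induced with doxycycline then dosed without doxycycline; series mostly up to about 56 µM; 0% = DMSO vehicle and 100% = reference activator.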 The note with it: NCI-H358 eGFP-delta133p53alpha fluorescence, 24 h; activation: hits give high values. In a few lines:
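NCI-H358 cells pre-induced 24 h with 10 ng/ml doxycycline for eGFP-delta133p53alpha, plated dox-free and exposed 24 h at 37C to titrated compounds. Fixed, Hoechst-stained; gated GFP peak intensity by laser scanning cytometry, normalized to DMSO (0%) and 57.5 uM 5-azacytidine (100%).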
A general note: In qHTS, concentration-response curves come from the screen itself.

Experiment [2] addresses Aldehyde dehydrogenase, mitochondrial (Homo sapiens) (UniProt P05091). The experiment in a line: qHTS for Inhibitors of the Aldehyde Dehydrogenase Family (ALDH2) Primary screen (AID 2061308).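 Also: plate controls were vehicle for no effect and reference inhibitor for full effect; nearly all actives have a fitted effect of over 55% in size.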
Experiment [3] addresses Retinaldehyde dehydrogenase 3 (Homo sapiens) (UniProt P47895). Nature of the experiment: qHTS for Inhibitors of the Aldehyde Dehydrogenase Family (ALDH1A3) Primary screen (AID 2061315). Also: potency is read from the fitted curve at half-maximal effect.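 As to activity change, negative = inhibition: plate controls were DMSO vehicle for no effect and reference inhibitor for full effect.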

Each structure is given as a SMILES string. Results filed as inconclusive are left out. A number with no mark means an inactive call. Activity calls are given as the source filed them. Calls follow the shape of the dose curve; as a rule, active = well fitted curve in the direction sought with a large enough effect; inconclusive = small, poorly fitted or top-dose-only effect, or another doubt; inactive = no such curve, though single readings can be large; an effect the other way counts as inactive or inconclusive.

Chain of Cellular tumor antigen p53 (Homo sapiens) (P04637 whole entry, looked up): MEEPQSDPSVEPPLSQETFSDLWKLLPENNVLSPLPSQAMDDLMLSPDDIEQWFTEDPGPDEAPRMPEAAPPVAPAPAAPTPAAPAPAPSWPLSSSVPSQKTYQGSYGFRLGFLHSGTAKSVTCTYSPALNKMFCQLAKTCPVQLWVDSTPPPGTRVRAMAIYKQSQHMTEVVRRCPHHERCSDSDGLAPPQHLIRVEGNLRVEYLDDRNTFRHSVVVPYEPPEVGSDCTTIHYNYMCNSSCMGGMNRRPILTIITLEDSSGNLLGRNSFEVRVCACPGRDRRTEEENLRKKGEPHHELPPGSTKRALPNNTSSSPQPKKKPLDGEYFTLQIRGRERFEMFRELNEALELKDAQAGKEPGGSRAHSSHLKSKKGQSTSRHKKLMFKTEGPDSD

On to `CC12CCC3c4ccc(O)cc4CCC3C1CCC2OC1OC(C(=O)O)C(O)C(O)C1O` (stereo not given), for which the activation in experiment [1] was -11.7%. The Potency result in experiment [2] and in experiment [3] was “inactive” each time.
For `C=C1C(=O)O[C@@H]2C[C@H](C)C3=CC(=O)[C@H](O)[C@@]3(C)C[C@H]12`, the Potency in experiment [1] is 30.1 µM (active). In addition, the Potency result in experiment [2] and in experiment [3] was “inactive” throughout.
`C[C@@H]1C[C@@H](O)[C@@]2(CO)C(CO)=CCC[C@@H]2[C@@]12C[C@@H](c1ccoc1)OC2=O`: the activation in experiment [1] is 21.4%. Moreover, the Potency result in experiment [2] and in experiment [3] was “inactive” in each case.
For the molecule `C=C(C)C1CCC2(C(=O)OC3OC(COC4OC(CO)C(O)C(O)C4O)C(OC4OC(C)C(O)C(O)C4O)C(O)C3O)CCC3(C(=O)O)C(CCC4C5(C)CCC(=O)C(C)(C)C5CCC43C)C12` (stereo not given), the activation in experiment [1] was -8.4%. The Potency result in experiment [2] and in experiment [3] was “inactive” each time.
On to `O=C(OCC(O)CO[C@@H]1O[C@H](C(=O)O)[C@@H](O)[C@H](O)[C@H]1O)c1ccccc1` (stereo not given in full), for which the activation in experiment [1] is -13%. Further, the Potency entry in experiment [2] and in experiment [3] was “inactive” throughout.
For `CC1=CC(=O)[C@H]2C(C)(C)CCC[C@]2(C)[C@@]1(O)CO`, in experiment [1], the activation was -29%. Moreover, the Potency result in experiment [2] and in experiment [3] was “inactive” throughout.
`CC1(C)CC[C@]2(C(=O)O[C@@H]3O[C@H](CO[C@@H]4O[C@H](CO)[C@@H](O)[C@H](O)[C@H]4O)[C@@H](O)[C@H](O[C@@H]4O[C@H](CO)[C@@H](O)[C@H](O)[C@H]4O)[C@H]3O)CC[C@]3(C)C(=CCC4[C@@]5(C)CC[C@H](O[C@@H]6OC[C@@H](O)[C@H](O)[C@H]6O)[C@@](C)(C(=O)O)C5CC[C@]43C)[C@@H]2C1` (stereo not given in full): in experiment [1], the activation is 0%. For the same molecule, the Potency result in experiment [2] and in experiment [3] was “inactive” each time.
For `CC(C)(C)c1ccc(-c2nc3ccccc3[nH]2)cc1`, in experiment [1], the activation is -14.3%. The Potency entry in experiment [2] was “inactive”. Further, the Potency in experiment [3] was 8.91 µM (active).
With `COc1ccc(/C=C/C(N)=O)cc1OC`, the activation in experiment [1] was 2.68%. Also, the Potency result in experiment [2] and in experiment [3] was “inactive” each time.
In the case of `C[C@@H]1O[C@@H](O[C@H]2[C@H](O)[C@@H](O)[C@H](OC[C@H]3O[C@@H](OC(=O)[C@]45CCC(C)(C)C[C@H]4C4=CCC6[C@@]7(C)CC[C@H](O[C@@H]8OC[C@H](O)[C@H](O[C@@H]9O[C@H](CO)[C@@H](O)[C@H](O)[C@H]9O)[C@H]8O)[C@@](C)(CO)C7CC[C@@]6(C)[C@]4(C)CC5)[C@H](O)[C@@H](O)[C@@H]3O)O[C@@H]2CO)[C@H](O)[C@H](O)[C@H]1O` (stereo not given in full), in experiment [1], the activation was -10.7%. In addition, the activity change, negative = inhibition was 1.57% [at 11.2 µM] in experiment [2] and 14.6% [at 11.2 µM] in experiment [3].

(Values after PubChem BioAssay (NCATS).)
